According to PubChem BioAssay:
Where “and” joins values, the source holds several entries; their conditions need not be identical. Identical values can stand only once. Unmarked numbers belong to inactive results. Calls of active or inactive are those of the source. No rule for the calls is given here.

Target: L-lactate dehydrogenase (Plasmodium falciparum (isolate CDC / Honduras)) (UniProt Q27743)
Assay: PfLDH activity inhibition – cell lysate, 3D7 strain, counter-screen for P. falciparum growth inhibition project (AID 2304);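 also: 0% = vehicle and 100% = reference inhibitor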
Conditions: P. falciparum 3D7 crude extract, LDH APAD/NBT absorbance; at 2 µM; stronger effect = higher value

Sequence of L-lactate dehydrogenase (Plasmodium falciparum (isolate CDC / Honduras)) (Q27743 whole entry, looked up): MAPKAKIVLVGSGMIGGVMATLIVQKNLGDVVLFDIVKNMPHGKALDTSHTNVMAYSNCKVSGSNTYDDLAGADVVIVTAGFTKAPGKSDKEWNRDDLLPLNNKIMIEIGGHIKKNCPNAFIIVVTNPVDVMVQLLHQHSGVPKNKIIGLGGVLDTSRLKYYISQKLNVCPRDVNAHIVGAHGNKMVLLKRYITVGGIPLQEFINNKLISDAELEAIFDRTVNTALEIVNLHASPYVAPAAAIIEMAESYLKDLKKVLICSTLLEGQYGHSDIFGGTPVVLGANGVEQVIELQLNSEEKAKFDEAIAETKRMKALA

SMILES | inhibition [%]
COc1ccc2ncc(F)c(CCN3CC[C@H](NCc4cc5c(s4)CCCN5)[C@H](O)C3)c2n1 | 0
CNCCNCc1ccc(-c2cccc(-c3nc4ccc(C(F)(F)F)cc4[nH]3)c2)cc1 | 1
CN1CCC(C(=O)Nc2cccc(-c3ccc(-c4nc5ccc(C(F)(F)F)cc5[nH]4)s3)c2)CC1 | 0

Tested on: not listed separately
Assay: inhibition of 3D7 malaria parasite growth – strain 3D7 (AID 2306);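 also: 0% = DMSO wells and 100% = chloroquine plus artemisinin control wells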
Conditions: P. falciparum 3D7 erythrocytic growth, LDH absorbance, 72 h; at 2 µM; stronger effect = higher value

SMILES | growth inhibition
Cc1cc(C2CCN(CCCCNC(=O)c3ccc(NC(=O)c4ccc(Cl)cc4)cc3)CC2)c(C)cc1OCc1cccnc1 | 101% (active)
CN1CCCN(Cc2ccc(-c3cccc(NC(=O)c4ccc(F)cc4)c3)cc2)CC1 | 89% (active)
CCCS(=O)(=O)N1CCC(CO)(Cc2ccccc2C(F)(F)F)CC1 | 97% (active)
Oc1ccc(CCNc2nc(NCCCOc3ccccc3-c3ccc(F)cc3)nc(N3CCNCC3)n2)cc1 | 85% (active)
O=C(Nc1cccc(-c2cccc(-c3nc4ccccc4[nH]3)c2)c1)N[C@@H]1C[C@H]1c1ccccc1 | 87% (active) and 90% (active)
O=C(Nc1ccc(-c2cccc(-c3nc4ccc(C(F)(F)F)cc4[nH]3)c2)cc1)c1cccnc1 | 100% (active)
COc1ccc(Cl)cc1S(=O)(=O)Nc1cccc(CCN2CCC(N3CCCCC3)CC2)c1 | 101% (active)
COc1ccc(-n2ccnc2SCC(=O)Nc2cc(C)ccc2C)c(OC)c1 | 94% (active)
O=S(=O)(NCCN1CCCC1)c1cccc(-c2ccccc2CNC2Cc3ccccc3C2)c1 | 99% (active)
CCOC(=O)C(C)(C)Oc1ccc(C(=C2CC(C)(C)CC(C)(C)C2)c2ccc(O)cc2)cc1 | 92% (active)
Cc1nc(-c2ccc(-c3ccc(NC(=O)c4coc5ccc(N6C[C@@H](C)N[C@@H](C)C6)cc45)cc3)c(C)c2)no1 | 101% (active)
c1ccc(Oc2ccc(Nc3ccnc4cc(-c5ccc(CN6CCOCC6)o5)ccc34)cc2)nc1 | 92% (active)
COc1ccc2nc(C)cc(NN=Cc3ccccc3Cl)c2c1 | 100% (active)
COc1ccc2nccc([C@@H](O)CN3CCC(NCc4ccc5nnsc5c4)CC3)c2c1 | 99% (active)
CC(C)(C)C1CCc2nc(N)nc(N)c2C1 (configuration not stated) | 94% (active)
CCN(CC)C(=NCCCCCCN=C(NC(N)=NCc1cccc(Cl)c1)N(CC)CC)NC(N)=NCc1cccc(Cl)c1 | 99% (active)
O=C(NC1CC1)c1cnc(N2CCCC(c3ccccc3)C2)c(Cl)c1 (configuration not stated) | 95% (active)

SMILES | growth inhibition
Cc1cc(NCCC(=O)NCCc2ccccc2)nc(NCCc2ccc(F)cc2)n1 | 92% (active)
CC1(CCc2ccccc2)N=C(N)N=C(N)C1c1ccc(Cl)c(Cl)c1 (configuration not stated) | 98% (active)
Cn1nccc1C(=O)NCCNCc1ccc(-c2ccc(-c3nc4ccc(C(F)(F)F)cc4[nH]3)cc2)cc1 | 100% (active)
O=C(Nc1ccc(CN2CCN(S(=O)(=O)c3ccc(Cl)s3)CC2)cc1)c1cccs1 | 92% (active)
CS(=O)(=O)c1ccc(CNCc2cccc(-c3cccc(-c4nc5ccc(F)cc5[nH]4)c3)c2)cc1 | 102% (active)
O=C(Cc1cnc[nH]1)Nc1ccc(-c2cccc(-c3nc4ccc(F)cc4[nH]3)c2)cc1 | 100% (active)
CC(C)(C)OC(=O)N(Cc1cc(-n2nnnc2C(F)(F)F)ccc1O)[C@H]1CCCN(C(=O)OC(C)(C)C)[C@H]1c1ccccc1 | 98% (active)
Cc1ccc(NCc2cccc(F)c2)cc1S(=O)(=O)N[C@@H]1CCN(C#N)C1 | 89% (active)
Fc1ccc2ncc(Cl)c(CCN3CCC(NCc4cc5c(cn4)OCCO5)CC3)c2c1 | 93% (active)
O=C(NCC1CCN(Cc2ccc(F)cc2)C1)c1cc(-c2cccc(C(F)(F)F)c2)cs1 (configuration not stated) | 93% (active)
CN(C)CCOc1cc(NC(=O)Nc2ccc(-c3ccncc3)c(C(F)(F)F)c2)ccc1Cl | 100% (active)
CCCCCCCc1ccc(-c2c(C)[nH]c(C)c(Cl)c2=O)cn1 | 99% (active)
COc1ccc(CNCc2ccc(F)cc2)cc1-c1ccc(OC)c(S(=O)(=O)NCCN2CCCC2)c1 | 101% (active)
c1ccc(COc2ccc(C3CCCCC3)cc2)nc1 | 99% (active)
O=C(Nc1cccc(-c2ccc(-c3nc4ccc(F)cc4[nH]3)cc2)c1)c1cccnc1 | 101% (active)
O=C(Cn1cc(C=C2SC(=NC3CCCC3)N(C3CCCC3)C2=O)c2ccccc21)N1CCCC1 | 100% (active)
O=C(/C=C/c1ccc(Cl)c(Cl)c1)NC1CCN(CCCNC(=O)c2cccc(Cl)c2)CC1 | 100% (active)
